Experiment [1] relates to Plasmodium falciparum Sir2 (PF13_0152, Sir2A). Put plainly: pfSir2 binders on small-molecule microarrays, primary screen, biochemical, small-molecule microarray, 635 nm fluorescence (AID 1098).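 Note: score merges spot fluorescence intensity with its signal-to-noise ratio.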 As to conditions: small-molecule microarray binding, fluorescence 635 nm; higher = more signal.
Experiment [2] in a line: small-molecule microarray binders of probe aDKK1, primary screen, biochemical, biotinylated probe, 635/667 nm fluorescence (AID 1099).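 Note: score merges 667nm spot fluorescence with signal to noise across triplicate slides.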 As to conditions: higher = more signal.
Experiment [3] in a line: small-molecule microarray binders of probe aCHRDL2, primary screen, biochemical, biotinylated probe, 635/667 nm fluorescence (AID 1100). The settings on record: higher = more signal.
Experiment [4] is described as follows: splicing luciferase reporter signal modulators, primary screen, spliceosome inhibition project, cell-based, HEK293, splice +/- reporter (AID 1101).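 Note: HEK293 cells carrying a splicing-competent luciferase reporter gene; test concentration not given here.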 As to conditions: luminescence, 24 h, higher = more signal, called active from +8 up or from −8 down. Background: A reporter such as luciferase makes a cellular process visible.
In experiment [5] the target is Fibroblast growth factor 10 (Homo sapiens) (UniProt O15520). The experiment in a line: FGF10 binders on small-molecule microarrays, primary screen, biochemical, small-molecule microarray, 635 nm fluorescence (AID 1102). The settings on record: FGF10 binding, fluorescence 635 nm, higher = more signal.
Fibroblast growth factor 10 (Homo sapiens), sequence (O15520 whole entry, looked up): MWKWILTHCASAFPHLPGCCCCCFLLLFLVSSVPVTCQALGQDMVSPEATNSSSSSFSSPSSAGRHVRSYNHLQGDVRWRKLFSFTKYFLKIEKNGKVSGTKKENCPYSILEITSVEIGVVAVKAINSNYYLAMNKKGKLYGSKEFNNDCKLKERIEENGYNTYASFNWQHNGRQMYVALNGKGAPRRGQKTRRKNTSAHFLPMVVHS
For experiment [6], the system named is glycogen synthase kinase-3 (GSK3A per assay name; protocol says GSK3B). Put plainly: GSK3 binders on small-molecule microarrays, primary screen, biochemical, small-molecule microarray, 635 nm fluorescence, GSK3A (AID 1103). Note: the record names both GSK3A and GSK3B. The settings on record: small-molecule microarray binding, fluorescence 635 nm; higher = more signal.
Experiment [7] deals with Epidermal growth factor receptor (Homo sapiens) (UniProt P00533). Put plainly: EGFR binders on small-molecule microarrays, primary screen, biochemical, small-molecule microarray, 635 nm fluorescence (AID 1104).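 Note: score merges 667 nm emission intensity with spot signal to noise over triplicate slides.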 As to conditions: EGFR binding, higher = more signal.
Epidermal growth factor receptor (Homo sapiens), sequence (P00533 whole entry, looked up): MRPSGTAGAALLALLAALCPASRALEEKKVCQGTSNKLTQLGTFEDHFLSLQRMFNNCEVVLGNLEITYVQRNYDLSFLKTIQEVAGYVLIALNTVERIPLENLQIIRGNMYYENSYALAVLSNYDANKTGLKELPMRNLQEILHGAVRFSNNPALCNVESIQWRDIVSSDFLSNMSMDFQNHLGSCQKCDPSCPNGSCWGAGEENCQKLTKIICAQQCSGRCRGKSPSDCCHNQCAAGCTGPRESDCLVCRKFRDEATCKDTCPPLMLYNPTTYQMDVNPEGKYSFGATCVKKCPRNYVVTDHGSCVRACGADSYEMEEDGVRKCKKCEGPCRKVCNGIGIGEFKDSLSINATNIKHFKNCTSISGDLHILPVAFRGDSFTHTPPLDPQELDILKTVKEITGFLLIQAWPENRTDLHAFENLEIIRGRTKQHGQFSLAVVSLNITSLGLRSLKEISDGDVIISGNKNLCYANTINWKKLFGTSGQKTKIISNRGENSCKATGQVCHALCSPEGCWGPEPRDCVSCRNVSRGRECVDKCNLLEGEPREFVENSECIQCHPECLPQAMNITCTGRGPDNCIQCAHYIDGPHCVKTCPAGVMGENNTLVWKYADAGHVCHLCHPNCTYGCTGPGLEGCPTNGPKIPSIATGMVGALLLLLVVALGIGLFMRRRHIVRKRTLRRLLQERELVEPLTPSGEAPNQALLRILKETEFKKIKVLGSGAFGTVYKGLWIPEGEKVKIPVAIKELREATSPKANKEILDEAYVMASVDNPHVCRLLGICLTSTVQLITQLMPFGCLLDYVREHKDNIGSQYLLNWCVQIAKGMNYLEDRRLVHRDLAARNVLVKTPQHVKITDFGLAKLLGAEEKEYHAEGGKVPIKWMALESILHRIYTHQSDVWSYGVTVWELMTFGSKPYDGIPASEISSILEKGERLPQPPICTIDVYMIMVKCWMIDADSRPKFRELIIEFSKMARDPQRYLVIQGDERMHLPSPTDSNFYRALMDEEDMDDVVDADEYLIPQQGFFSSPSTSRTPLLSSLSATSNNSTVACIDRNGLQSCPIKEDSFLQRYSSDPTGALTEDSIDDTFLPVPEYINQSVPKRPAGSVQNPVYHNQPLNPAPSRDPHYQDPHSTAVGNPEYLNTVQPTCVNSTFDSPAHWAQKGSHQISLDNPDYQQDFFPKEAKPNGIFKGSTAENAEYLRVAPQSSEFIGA
Experiment [8] deals with Follistatin-related protein 3 (Homo sapiens) (UniProt O95633). Put plainly: FSTL3 binders on small-molecule microarrays, primary screen, biochemical, small-molecule microarray, 635 nm fluorescence (AID 1105).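 Note: score merges emission near 667 nm and signal to noise per printed spot across three slides.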 As to conditions: FSTL3 binding, higher = more signal.
Follistatin-related protein 3 (Homo sapiens), sequence (O95633 whole entry, looked up): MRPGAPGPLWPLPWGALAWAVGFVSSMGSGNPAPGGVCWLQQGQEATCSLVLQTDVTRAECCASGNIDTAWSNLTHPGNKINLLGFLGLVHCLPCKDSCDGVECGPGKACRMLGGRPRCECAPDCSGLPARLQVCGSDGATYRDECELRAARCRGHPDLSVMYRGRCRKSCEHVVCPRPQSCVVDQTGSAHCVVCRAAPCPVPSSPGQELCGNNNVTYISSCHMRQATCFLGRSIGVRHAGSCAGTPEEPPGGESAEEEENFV
Experiment [9] deals with Dickkopf-related protein 1 (Homo sapiens) (UniProt O94907). The experiment in a line: DKK1 binders on small-molecule microarrays, primary screen, biochemical, small-molecule microarray, 635 nm fluorescence scan (AID 1106).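 Note: score merges emission near 667 nm with signal to noise over three replicate slides.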 The settings on record: DKK1 binding, higher = more signal.
Dickkopf-related protein 1 (Homo sapiens), sequence (O94907 whole entry, looked up): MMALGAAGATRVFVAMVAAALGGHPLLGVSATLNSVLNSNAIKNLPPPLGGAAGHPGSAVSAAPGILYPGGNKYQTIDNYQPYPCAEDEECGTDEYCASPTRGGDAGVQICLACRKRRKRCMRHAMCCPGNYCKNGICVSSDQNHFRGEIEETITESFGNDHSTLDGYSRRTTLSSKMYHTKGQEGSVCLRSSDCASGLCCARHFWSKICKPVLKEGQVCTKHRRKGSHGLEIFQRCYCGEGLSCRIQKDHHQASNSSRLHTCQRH
Experiment [10] relates to Inhibin beta A chain (activin A). The experiment in a line: INHBA (activin A) binders on microarrays, primary screen, biochemical, small-molecule microarray, 635 nm fluorescence scan (AID 1107).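 Note: mouse activin A protein probed at 4.33 µg/mL on printed slides; score merges bound-protein fluorescence near 667 nm with spot signal-to-noise.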 As to conditions: small-molecule microarray binding, higher = more signal.
In experiment [11] the test system is Human papillomavirus type 1a protein E7 (residues 44-93). The experiment in a line: HPV1a E7 fragment binders on microarrays, primary screen, biochemical, small-molecule microarray, residues 44-93, 635 nm fluorescence (AID 1108).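 Note: E7 fragment applied at 1 µg/mL in TBST for 1 h at 4 C; score combines spot fluorescence with its signal to noise ratio.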 The settings on record: small-molecule microarray binding, fluorescence 635 nm; higher = more signal.
Experiment [12] in a line: modulators of HCV replicon luciferase signal, primary screen, HCV replication inhibitor project, Huh7 cells, luciferase reporter (AID 1109).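 Note: huh7 hepatoma cells harbouring a luciferase neomycin HCV replicon reporter; luciferase luminescence as measure of HCV replicon replication; test concentration not given here.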 The settings on record: 48 h, higher = more signal. (In antiviral work, replicon cells carry a viral genome segment that copies itself.)
Experiment [13] has as its target Left-right determination factor 2 (Homo sapiens) (UniProt O00292). Put plainly: LEFTY2 binders on small-molecule microarrays, primary screen, biochemical, small-molecule microarray, 635 nm fluorescence scan (AID 1110). The settings on record: LEFTY2 binding, higher = more signal.
Experiment [14] deals with Calmodulin-1 (Homo sapiens) (UniProt P0DP23). Put plainly: CALM1 binders on microarrays, EGTA buffer, profiling panel, biochemical, small-molecule microarray, Cy5-labelled CALM1 (AID 1111).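 Note: labelled calmodulin applied in Tris saline Tween buffer holding calcium plus EGTA and DTT.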 The settings on record: Cy5-CALM1 binding fluorescence, higher = more signal.
The target is the same in experiment [15]. Put plainly: calcium-bound CALM1 binders on microarrays, profiling panel, artefact control for SMM control-protein annotation, biochemical, small-molecule microarray, Cy5-labelled CALM1, plus calcium (AID 1112).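 Note: score merges spot fluorescence with signal to noise from triplicate slides.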 As to conditions: Cy5-CALM1 binding fluorescence, higher = more signal.
The nature of experiment [16]: small-molecule microarray binders of probe aWnt5a, primary screen, biochemical, biotinylated probe, 635/667 nm fluorescence (AID 1113).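 Note: score merges 667 nm fluorescence intensity with signal-to-noise per printed feature.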 As to conditions: higher = more signal.
Experiment [17] is described as follows: small-molecule microarray binders of probe aShh, primary screen, biochemical, biotinylated probe, 635/667 nm fluorescence (AID 1114).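 Note: probe is biotin-labelled aShh protein from a stem cell growth factor screen; measures binding of labelled protein to compounds printed on the slide; score merges feature fluorescence at 667 nm with signal-to-noise.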 As to conditions: higher = more signal.
Experiment [18] is described as follows: small-molecule microarray binders of probe aNog, primary screen, biochemical, biotinylated probe, 635/667 nm fluorescence (AID 1115).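 Note: probe is biotinylated aNog protein used at 0.15 µg/mL for 1 h at 4 C; z-score combines 667 nm fluorescence of each spot with its signal to noise.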 As to conditions: higher = more signal.
For experiment [19], the target named is Torsin-1A-interacting protein 1 (Homo sapiens) (UniProt Q5JTV8). Put plainly: LAP1 binders from COS7 cell lysate, primary screen, small-molecule microarray, 635/667 nm fluorescence (AID 1116). As to conditions: COS7-hLAP1 lysate binding, 635 nm fluorescence, higher = more signal.
Torsin-1A-interacting protein 1 (Homo sapiens), sequence (Q5JTV8 whole entry, looked up): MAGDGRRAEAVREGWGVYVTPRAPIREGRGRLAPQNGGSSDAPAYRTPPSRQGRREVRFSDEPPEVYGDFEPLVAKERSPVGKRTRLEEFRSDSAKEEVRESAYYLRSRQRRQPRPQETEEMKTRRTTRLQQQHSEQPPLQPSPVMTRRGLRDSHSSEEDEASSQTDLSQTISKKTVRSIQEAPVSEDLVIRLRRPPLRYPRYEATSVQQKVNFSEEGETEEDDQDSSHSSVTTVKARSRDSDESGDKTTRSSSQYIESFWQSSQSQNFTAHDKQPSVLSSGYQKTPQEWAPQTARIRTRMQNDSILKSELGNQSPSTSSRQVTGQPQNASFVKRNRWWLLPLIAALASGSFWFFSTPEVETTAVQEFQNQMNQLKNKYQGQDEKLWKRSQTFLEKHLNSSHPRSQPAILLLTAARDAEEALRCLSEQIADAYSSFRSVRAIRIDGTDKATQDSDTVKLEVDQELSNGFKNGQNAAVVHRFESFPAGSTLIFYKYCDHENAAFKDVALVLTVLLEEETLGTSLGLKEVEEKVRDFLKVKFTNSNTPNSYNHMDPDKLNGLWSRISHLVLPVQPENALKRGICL
The target in experiment [20] is Alpha-bungarotoxin (Bungarus multicinctus) (UniProt P60615). Put plainly: alpha-bungarotoxin binders on microarray, profiling panel, artefact control for SMM control protein annotation, biochemical, small-molecule microarray, Alexa647 label, 635/667 nm fluorescence (AID 1117). The settings on record: alpha-BTX-A647 binding fluorescence, higher = more signal.
Alpha-bungarotoxin (Bungarus multicinctus), sequence (P60615 whole entry, looked up): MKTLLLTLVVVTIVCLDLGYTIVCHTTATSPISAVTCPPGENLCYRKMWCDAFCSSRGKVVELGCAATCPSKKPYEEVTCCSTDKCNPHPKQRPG

Structures are written as SMILES. The source made the active and inactive calls.

Left-right determination factor 2 (Homo sapiens), sequence (O00292 whole entry, looked up): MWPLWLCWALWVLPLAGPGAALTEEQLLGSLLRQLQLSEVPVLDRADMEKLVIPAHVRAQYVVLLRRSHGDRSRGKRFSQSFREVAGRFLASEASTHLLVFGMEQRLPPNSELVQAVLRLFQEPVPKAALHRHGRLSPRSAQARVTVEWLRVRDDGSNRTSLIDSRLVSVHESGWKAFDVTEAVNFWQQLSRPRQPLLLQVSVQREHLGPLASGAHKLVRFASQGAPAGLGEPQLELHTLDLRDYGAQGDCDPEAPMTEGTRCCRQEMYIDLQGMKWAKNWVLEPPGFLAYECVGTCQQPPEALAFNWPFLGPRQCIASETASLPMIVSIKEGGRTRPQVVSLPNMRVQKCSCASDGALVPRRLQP

Regarding `O=C1O[C@H](c2ccccc2)[C@H](c2ccccc2)N2[C@H]1[C@@H](C(=O)O)[C@]1(C(=O)Nc3ccc(C#CC4(O)CCCCCC4)cc31)[C@H]2c1ccc(OCCO)cc1`, the composite z-score in experiment [1] was 0.303; in experiment [2], 0.2; in [3], 0.388; in [5], 0.299; in experiment [6], 0.132; in [7] it was -0.329. Besides, the composite z-score in experiment [8] was 0.418; in [9] it was -0.623; in experiment [10], -0.374; in experiment [11], 1.5; in experiment [13] it was -0.418; in [14], 1.89. The composite z-score stood at 0.475 in experiment [15]; 0.0692 in [16]; 0.0048 in experiment [17]; 0.0028 in experiment [18]; 0.535 in experiment [19]; 2.21 in experiment [20]. The z-score is -0.117 (inactive) in experiment [4] and -1.77 in experiment [12].
In the case of `C=CCNC(=O)[C@H]1[C@@H]2C(=O)O[C@@H](c3ccccc3)[C@@H](c3ccccc3)N2[C@@H](c2ccc(O)cc2)[C@]12C(=O)N(C(=O)OCCOC)c1ccc(C#CCCO)cc12`, the composite z-score in [1] is 1.29; in experiment [2] it was 0.303; in experiment [3], 0.272; in experiment [5], 1.18; in experiment [6], 0.713; in experiment [7] it was -0.248. Also, the composite z-score was -0.0994 in experiment [8]; -0.0705 in [9]; 0.681 in experiment [10]; 0.889 in experiment [11]; -0.166 in experiment [13]; 0.0387 in experiment [14]. Further, the composite z-score in [15] is 0.171; in experiment [16], -0.185; in experiment [17], 0.0639; in [18], -0.332; in [19], 1.35; in experiment [20] it was 1.25. For the same molecule, the z-score was 0.271 (inactive) in experiment [4] and -0.605 in experiment [12].
`COC(=O)C1=CC(CCCO)=CC(C2CC2)N(Cc2sc3ccccc3c2Cl)C=C1C(=O)OC` (stereo not given): the composite z-score was 1.17 in experiment [1]; 0.589 in experiment [2]; 0.724 in experiment [3]; 1.02 in experiment [5]; 0.902 in experiment [6]; 0.0108 in experiment [7]. Moreover, the composite z-score is 0.766 in experiment [8]; -0.0017 in [9]; 1.06 in experiment [10]; 1.44 in [11]; 0.101 in experiment [13]; 1.49 in [14]. For the same molecule, the composite z-score in experiment [15] was 0.952; in [16], 0.168; in [17] it was 0.441; in experiment [18] it was 0.838; in experiment [19], 1.74; in experiment [20], 1.84. Also, the values for the z-score in [4] and in experiment [12] were -0.8 (inactive) and -2.53, respectively.
On to `N#Cc1ccc(NN2C(C(O)c3cccs3)C=CC3C(=O)N(c4ccccc4)C(=O)C32)cc1` (stereo not given), for which the composite z-score is 0.15 in experiment [1]; -0.0705 in [2]; -0.25 in [3]; 1.18 in [5]; 0.349 in experiment [6]; 0.55 in experiment [7]. Also, the composite z-score in experiment [8] was 0.642; in [9], -0.271; in [10] it was 0.207; in experiment [11] it was 0.809; in [13], 0.268; in [14], 0.41. For the same molecule, the composite z-score in experiment [15] is 0.314; in [16] it was 0.0709; in experiment [17], -0.0977; in experiment [18], 1.43; in [19], 1.52; in experiment [20], 0.122. For the same molecule, the z-score in [4] is -0.626 (inactive); in experiment [12], -0.0582.
Consider `COc1ccc([Si](C)(C)[C@@H]2[C@@H](CC(=O)N3CCC[C@H]3CO)O[C@]3(C(=O)N(C)c4c(Br)cc(C)cc43)[C@H]2C)cc1`, for which the composite z-score was determined as 0.717 in experiment [1]; 0.0781 in experiment [2]; 0.0013 in experiment [3]; 0.801 in [5]; 0.889 in experiment [6]; 0.35 in [7]. For the same molecule, the composite z-score was determined as 1.42 in experiment [8]; 1.1 in experiment [9]; 0.809 in experiment [10]; 1.28 in experiment [11]; 0.396 in experiment [13]; 0.207 in [14]. The composite z-score in experiment [15] was 0.0431; in experiment [16] it was 0.0219; in [17], -0.0035; in [18] it was -0.229; in [19], 0.948; in experiment [20], 0.338. For the same molecule, the z-score is -0.778 (inactive) in experiment [4] and -2.05 in experiment [12].

The values above are taken from PubChem BioAssay.
